Data published in PubChem BioAssay AID1159580 (chemical genetic matrix, 2015).
Where “and” joins values, the source holds several entries; their conditions need not be identical. Identical values can stand only once. Screen size: about 5,500 compounds; about 2,000 (36%) were called active. Inconclusive results (about 18%) are left out. Cut-off read from the data, not from the text of the source: active = normalized growth mostly below about 0.91 (no sharp cut-off); inconclusive = no clear call, values can overlap the other calls; inactive = mostly above about 0.92. This is one part of the list.

Test: chemical genetic growth profiling, strain panel (AID 1159580);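 note: tested at 20 µM; growth read once vehicle control cultures reached saturation at 30 °C; 1 = growth at the plate median or of vehicle wells; lower values mean less growth of the strain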
Conditions: S. cerevisiae deletion strains, growth OD
[1] = locus YGR078C, strain PAC10, hits give low values
[2] = locus YMR263W, strain SAP30, hits give low values
[3] = locus YMR307W, strain GAS1, hits give low values

Measured: normalized growth

Cc1c(C)c2c(c(C)c1O)CCC(C)(CCCC(C)CCCC(C)CCCC(C)C)O2 (stereo unspecified)
inactive: locus YAL021C, strain ccr4, hits give low values 1 | locus YAL026C, strain drs2, hits give low values 0.972 | locus YAL030W, strain snc1, hits give low values 0.983 | locus YBL061C, strain skt5, hits give low values 0.989 | locus YBR009C, strain hhf1, hits give low values 0.965 | locus YBR021W, strain FUR4, hits give low values 1.03 | locus YBR023C, strain chs3, hits give low values 0.988 | locus YBR171W, strain sec66, hits give low values 0.986 | locus YBR229C, strain ROT2, hits give low values 1 | locus YBR231C, strain swc5, hits give low values 0.935 | locus YBR279W, strain paf1, hits give low values 0.99 | locus YCL011C, strain gbp2, hits give low values 0.972 | locus YCL016C, strain dcc1, hits give low values 0.982 | locus YCL029C, strain bik1, hits give low values 1 | locus YCL061C, strain MRC1, hits give low values 0.987 | locus YCL069W, strain vba3, hits give low values 0.988 | locus YCR088W, strain abp1, hits give low values 0.985 | locus YDL005C, strain med2, hits give low values 0.983 | locus YDL035C, strain GPR1, hits give low values 1.02 | locus YDL040C, strain nat1, hits give low values 0.99 | locus YDL074C, strain BRE1, hits give low values 1.02 | locus YDL101C, strain DUN1, hits give low values 1.01 | locus YDL134C, strain PPH21, hits give low values 1.01 | locus YDL185W, strain tfp1, hits give low values 1 | locus YDL192W, strain arf1, hits give low values 1.02 | locus YDR001C, strain nth1, hits give low values 0.981 | locus YDR069C, strain doa4, hits give low values 0.968 | locus YDR101C, strain arx1, hits give low values 1.01 | locus YDR137W, strain rgp1, hits give low values 0.966 | locus YDR150W, strain NUM1, hits give low values 1.01 | locus YDR159W, strain sac3, hits give low values 0.956 | locus YDR162C, strain NBP2, hits give low values 0.993 | locus YDR195W, strain ref2 0.949 | locus YDR297W, strain sur2, hits give low values 0.978 | locus YDR318W, strain mcm21, hits give low values 1 | locus YDR334W, strain swr1, hits give low values 0.985 | locus YDR335W, strain msn5, hits give low values 0.988 | locus YDR388W, hits give low values 0.976 | locus YDR392W, strain spt3, hits give low values 0.929 | locus YDR502C, strain sam2, hits give low values 0.987 | locus YEL003W, strain gim4, hits give low values 0.979 | locus YEL037C, strain rad23, hits give low values 0.987 | locus YEL061C, strain CIN8 (second series), hits give low values 0.983 | locus YEL061C, strain CIN8, hits give low values 1.01 | locus YER015W, strain faa2, hits give low values 0.986 | locus YER016W, strain bim1, hits give low values 0.975 | locus YER110C, hits give low values 1 | locus YER111C, strain swi4, hits give low values 0.985 | locus YER155C, strain BEM2 (second series), hits give low values 0.97 | locus YER155C, strain BEM2, hits give low values 1 | locus YER167W, strain BCK2, hits give low values 1.01 | locus YFR010W, strain ubp6, hits give low values 0.988 | locus YGL078C, strain dbp3, hits give low values 0.999 | locus YGL086W, strain mad1, hits give low values 1.02 | locus YGL167C, strain pmr1, hits give low values 0.968 | locus YGL173C, strain kem1, hits give low values 0.985 | locus YGL227W, strain vid30, hits give low values 0.977 | locus YGL240W, strain doc1, hits give low values 0.981 | locus YGL248W, strain PDE1, hits give low values 1.01 | locus YGL253W, strain hxk2, hits give low values 0.995 | [1] 1 | locus YGR135W, strain pre9, hits give low values 1.02 | locus YGR229C, strain SMI1, hits give low values 1.02 | locus YGR252W, strain gcn5, hits give low values 0.95 | locus YHR013C, strain ard1, hits give low values 0.928 | locus YHR027C, strain rpn1, hits give low values 0.993 | locus YHR030C, strain SLT2, hits give low values 1.01 and 0.996 | locus YHR079C, strain IRE1 (second series), hits give low values 1 | locus YHR079C, strain IRE1, hits give low values 1.02 | locus YHR094C, strain hxt1, hits give low values 1 | locus YHR129C, strain ARP1, hits give low values 1.01 | locus YHR142W, strain chs7, hits give low values 0.994 | locus YHR200W, strain rpn10, hits give low values 0.995 | locus YIL066C, strain RNR3, hits give low values 1.01 | locus YIL073C, strain SPO22, hits give low values 1.05 | locus YIL125W, strain kgd1, hits give low values 1.03 | locus YIR030C, strain dcg1, hits give low values 0.997 | locus YJL092W, strain hpr5, hits give low values 0.975 | locus YJL095W, strain BCK1 (second series), hits give low values 0.989 | locus YJL095W, strain BCK1, hits give low values 0.998 and 1 | locus YJL115W, strain asf1, hits give low values 0.985 | locus YJL129C, strain trk1, hits give low values 1.02 | locus YJL134W, strain LCB3, hits give low values 1 | locus YJL154C, strain vps35, hits give low values 0.987 | locus YJL164C, strain tpk1, hits give low values 1.01 | locus YJL166W, strain qcr8, hits give low values 0.993 | locus YJL168C, strain set2, hits give low values 1 | locus YJL187C, strain SWE1 (second series), hits give low values 0.997 | locus YJL187C, strain SWE1, hits give low values 0.982 | locus YJR043C, strain POL32, hits give low values 1 | locus YJR066W, strain TOR1, hits give low values 0.972 | locus YKL009W, strain mrt4, hits give low values 0.969 | locus YKL068W, hits give low values 0.993 | locus YKL085W, strain MDH1 (second series), hits give low values 0.99 | locus YKL085W, strain MDH1, hits give low values 0.99 | locus YKL160W, strain elf1, hits give low values 1.01 | locus YKL190W, strain CNB1, hits give low values 1 | locus YKR001C, strain vps1, hits give low values 0.996 | locus YKR026C, strain gcn3, hits give low values 0.986 | locus YKR091W, strain srl3, hits give low values 0.982 | locus YLL001W, strain dnm1, hits give low values 0.983 | locus YLL026W, hits give low values 0.982 | locus YLL041C, strain sdh2, hits give low values 0.985 | locus YLR027C, strain aat2, hits give low values 0.993 | locus YLR039C, strain RIC1, hits give low values 1.02 | locus YLR058C, strain SHM2, hits give low values 1 | locus YLR102C, strain apc9, hits give low values 1 | locus YLR113W, strain HOG1, hits give low values 0.966 | locus YLR221C, strain rsa3, hits give low values 1.01 | locus YLR258W, strain gsy2, hits give low values 0.967 | locus YLR262C, strain YPT6 (second series), hits give low values 0.98 | locus YLR262C, strain YPT6, hits give low values 1.01 | locus YLR268W, strain sec22, hits give low values 1.01 | locus YLR320W, strain mms22, hits give low values 0.988 | locus YLR330W, strain CHS5, hits give low values 1 | locus YLR342W, strain FKS1 (second series), hits give low values 1.02 | locus YLR342W, strain FKS1, hits give low values 0.978 | locus YLR357W, strain rsc2, hits give low values 1 | locus YLR370C, strain arc18, hits give low values 0.995 | locus YLR371W, strain rom2, hits give low values 1.04 | locus YLR384C, strain iki3, hits give low values 0.978 | locus YLR418C, strain cdc73, hits give low values 0.968 | locus YML016C, strain PPZ1, hits give low values 1 | locus YML032C, strain rad52, hits give low values 0.987 | locus YML120C, strain ndi1, hits give low values 1.03 | locus YML124C, strain tub3, hits give low values 0.993 | locus YMR058W, strain fet3, hits give low values 1.01 | locus YMR078C, strain ctf18, hits give low values 1.02 | locus YMR125W, strain sto1, hits give low values 0.95 | locus YMR129W, hits give low values 0.979 | locus YMR205C, strain PFK2, hits give low values 0.933 | locus YMR223W, strain ubp8, hits give low values 1 | locus YMR231W, strain pep5, hits give low values 0.977 | [2] 1.01 | [3] 1.01 | locus YNL067W, strain RPL9B, hits give low values 1 | locus YNL071W, strain lat1, hits give low values 0.994 | locus YNL153C, strain GIM3, hits give low values 1.01 | locus YNL183C, strain NPR1, hits give low values 0.961 | locus YNL209W, strain ssb2, hits give low values 0.984 | locus YNL233W, strain BNI4, hits give low values 1.02 | locus YNL248C, strain rpa49, hits give low values 1.03 | locus YNL250W, strain rad50, hits give low values 1.01 | locus YNL271C, strain bni1, hits give low values 0.988 | locus YNL298W, strain CLA4, hits give low values 0.965 | locus YNL307C, strain MCK1, hits give low values 1 | locus YNL322C, strain KRE1 (second series), hits give low values 0.994 | locus YNL322C, strain KRE1, hits give low values 1 | locus YNR049C, strain mso1, hits give low values 0.988 | locus YNR052C, strain pop2, hits give low values 1.02 | locus YOL012C, strain htz1 0.962 | locus YOL147C, strain pex11, hits give low values 0.997 | locus YOR001W, strain rrp6, hits give low values 1.02 | locus YOR061W, strain CKA2, hits give low values 1.01 | locus YOR069W, strain VPS5, hits give low values 1 | locus YOR070C, strain gyp1, hits give low values 0.988 | locus YOR080W, strain dia2, hits give low values 0.985 | locus YOR083W, strain WHI5, hits give low values 1.01 | locus YOR106W, strain vam3, hits give low values 1.01 | locus YOR136W, strain idh2, hits give low values 1.01 | locus YOR144C, strain elg1, hits give low values 0.985 | locus YOR184W, strain ser1, hits give low values 0.999 | locus YOR231W, strain MKK1, hits give low values 0.972 | locus YOR265W, strain rbl2, hits give low values 0.996 | locus YOR270C, strain vph1, hits give low values 1.09 | locus YOR290C, strain snf2, hits give low values 1 | locus YOR316C, strain cot1, hits give low values 0.995 | locus YPL051W, strain arl3, hits give low values 1.01 | locus YPL055C, strain LGE1, hits give low values 1.01 | locus YPL078C, strain atp4, hits give low values 1.02 | locus YPL106C, strain sse1, hits give low values 0.966 | locus YPL240C, strain hsp82, hits give low values 0.98 | locus YPL256C, strain CLN2, hits give low values 1.02 | locus YPR119W, strain clb2, hits give low values 0.997 | locus YPR141C, strain kar3, hits give low values 1 | locus YPR163C, strain tif3, hits give low values 1 | locus YPR167C, strain met16, hits give low values 0.984 | strain wtn01, hits give low values 1.01

C[C@]12C=CC(=O)C=C1CC[C@@H]1C2=CC[C@]2(C)[C@@H](C(=O)CN3CCN(c4cc(N5CCCC5)nc(N5CCCC5)n4)CC3)CC[C@@H]12
inactive: locus YAL013W, strain DEP1, hits give low values 0.97 | locus YAL040C, strain CLN3, hits give low values 0.998 | locus YCL061C, strain MRC1 (second series), hits give low values 0.976 | locus YDR363W, strain ESC2, hits give low values 0.964 | locus YER002W, strain NOP16, hits give low values 1.01 | [1] 0.995 | [2] 0.993 | [3] 0.998 | locus YNL128W, strain TEP1, hits give low values 1.03 | locus YNL175C, strain NOP13, hits give low values 1.02 | locus YNL197C, strain WHI3, hits give low values 1.04 | locus YNL224C, strain SQS1, hits give low values 1.01 | locus YOR083W, strain WHI5 (second series), hits give low values 1.01
